This is a sample that favours compounds with a hit; in the whole collection about 11% have one here.
Tau fibril FP: qHTS for Inhibitors of Tau Fibril Formation, Fluorescence Polarization; 0.39% of 280,000 active; Potency, µM (highest dose often 57.7 µM), without a hit: at the highest dose activity, negative = inhibition, hits mostly inhibitors; K18 P301L tau heparin fibrillization, Alexa594 FP, 6 h; AID 1468, 2008; Microtubule-associated protein tau (Homo sapiens), P10636; note: potency is the fitted concentration of half-maximal effect; nearly all actives have a fitted effect of over 55% in size
Target sequence (P10636 561-689 P618L limits assumed): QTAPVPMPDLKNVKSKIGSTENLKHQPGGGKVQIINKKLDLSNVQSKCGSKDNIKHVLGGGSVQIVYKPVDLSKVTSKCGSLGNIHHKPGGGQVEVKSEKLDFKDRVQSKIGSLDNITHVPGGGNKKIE
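Recombinant K18 P301L […], labeled with Alexa 594 at 0.24 uM over 15 uM unlabeled; heparin inducer 20 uM final; 37 C, 6 hr; FP endpoint.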
G9a block: qHTS Assay for Inhibitors of Histone Lysine Methyltransferase G9a. Histone-lysine N-methyltransferase EHMT2 (Homo sapiens), Q96KQ7. G9a H3K9 monomethylation, AlphaScreen, 2 h. Potency, µM (series often up to 102 µM), without a hit: top-dose activity, negative = inhibition, actives largely listed as inhibitors. 8.8% of 350,000 active; note: potency is the fitted concentration of half-maximal effect; nearly all actives have a fitted effect of over 75% in size
Target sequence (Q96KQ7 913-1193 limits assumed): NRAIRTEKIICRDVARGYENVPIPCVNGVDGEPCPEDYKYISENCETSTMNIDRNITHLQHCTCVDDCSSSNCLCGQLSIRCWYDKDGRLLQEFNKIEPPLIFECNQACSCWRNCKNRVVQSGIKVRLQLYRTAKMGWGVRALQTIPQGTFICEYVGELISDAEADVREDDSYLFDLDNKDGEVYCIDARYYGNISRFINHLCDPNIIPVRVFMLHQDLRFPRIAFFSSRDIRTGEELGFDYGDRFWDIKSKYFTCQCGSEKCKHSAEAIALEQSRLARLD
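Signal arises when biotinylated H3K9 peptide, once monomethylated, bridges streptavidin donor and antibody-captured acceptor beads. Enzyme at 20 nM was preincubated 15 min with test compounds; peptide 500 nM and SAM 20 uM then reacted for 2 h.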
Tau fibril ThT: qHTS for Inhibitors of Tau Fibril Formation, Thioflavin T Binding; Microtubule-associated protein tau (Homo sapiens), P10636; 2.1% of 270,000 active; recombinant tau K18 P301L, heparin-induced fibrillization, ThT fluorescence; AID 1460, 2008; Potency, µM (doses to about 57.4 µM), inactives show at the highest dose activity, negative = inhibition, actives largely listed as inhibitors; note: potency is the fitted concentration of half-maximal effect; nearly all actives have a fitted effect of over 55% in size
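Fibril formation assay: tau K18 P301L at 15 uM with trace Alexa 594 label, heparin inducer 20 uM, pH 7 sodium acetate buffer, 37 C for 6 hr; endpoint ThT signal.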
Tau fluor cs: Counterscreen qHTS for Inhibitors of Tau Fibril Formation, Fluorescence Polarization; AID 1463, 2008; Potency, µM (top dose mostly 57.7 µM), without a hit: at the top dose activity change, negative = decrease; 0.93% of 280,000 active; tau K18 P301L (four-repeat tau fragment) Alexa594 fluorescence, heparin fibrillization; note: potency is the fitted concentration of half-maximal effect; nearly all actives have a fitted effect of over 55% in size
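Human K18 P301L tau (15 uM unlabeled plus 0.24 uM Alexa 594-labeled, final) in 100 mM sodium acetate pH 7 was mixed with compound and 20 uM heparin and incubated 6 hr at 37 C.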
Sfp PPTase inh: qHTS Assay for Inhibitors of Bacillus subtilis Sfp phosphopantetheinyl transferase (PPTase); 4'-phosphopantetheinyl transferase ffp (Bacillus subtilis), Q9F4F7; Biochemical Sfp PPTase activity, qHTS; Potency, µM, for the others: largest response in the series, negative = inhibition, usual class: inhibitors; 3.5% of 310,000 active; AID 1490, 2009;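 note: the enzyme is Sfp with the accession as filed and its product quenches rhodamine fluorescence; potency is the fitted concentration of half-maximal effect; 0% = enzyme reaction without inhibitor and -100% = no enzyme wells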
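With Hepes-Na pH 7.6 buffer containing 10 mM MgCl2, Sfp (15 nM) modified BHQ-2-YbbR (12.5 uM) using rhodamine-CoA (5 uM). Two reads 30 minutes apart at 525/598 nm yielded each well's rate.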
FBPA coupling cs: qHTS Assay for Inhibitors of Fructose-1,6-bisphosphate Aldolase from Giardia Lamblia: Coupling assay counterscreen. 0.67% of 290,000 active. activity change, negative = inhibition, % at 58.2 µM, hits read low. coupling enzyme system counterscreen, AmpLite Red fluorescence; in the data active = activity change below about -30%
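Final compound at 57.5 uM, incubated 10 min at RT with coupling enzyme reagent (glyceraldehyde-3-phosphate), then 20 min with substrate and AmpLite Red detection. Fluorescence read at 525/598 nm; tests interference with the coupling assay, not aldolase inhibition.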
* hit, by the source's call; ? = inconclusive; . = not tested or not shown; [ ] = another dose, or the depositor's remark. Unless noted, calls come from the whole dose curve; as a rule, active = well fitted curve in the direction sought with a large enough effect; inconclusive = small, poorly fitted or top-dose-only effect, or another doubt; inactive = no such curve, though single readings can be large; an effect the other way counts as inactive or inconclusive. Unless noted, % is set by controls: 0 for no effect and ±100 for the full control effect.

SMILES | Tau fibril FP | G9a block | Tau fibril ThT | Tau fluor cs | Sfp PPTase inh | FBPA coupling cs
COc1ccc(-n2c(=O)c3c4c(sc3n3c(=S)[nH]nc23)COC(C(C)C)C4)cc1 (centres undefined) | -5% | 8.9µM* | -13% | -13% | 0% | 1
CCC(=O)N1c2ccccc2CC1C(=O)NCCCN1CCN(c2cccc(Cl)c2)CC1 (centres undefined) | 5% | 9%[12.7 µM] | -2% | -6% | . | .
Cc1cc(Cl)ccc1-n1c(CCC(=O)O)ccc1-c1cccs1 | -3% | ? | ? | -26% | . | .
COc1ccccc1N1CCN(Cc2nc(-c3cc(OC)c(OC)c(OC)c3)no2)CC1 | 1% | ? | -7% | -16% | . | .
Nc1nc(SC2c3cccc4cccc(c34)C2NS(=O)(=O)c2ccccc2)n[nH]1 (centres undefined) | -8% | 3.2µM* | 0% | -12% | 3% | 2
O=C(NC(=S)N1CCN(C/C=C/c2ccccc2)CC1)c1ccco1 | -2% | 45µM* | -8% | -8% | 14% | 2
Cc1ccc(NC(=O)C[n+]2ccn(C3=C([O-])c4ccccc4C3=O)c2)cc1 | 0% | 0% | ? | 3% | -5% | 2
COc1ccccc1NC(=O)c1c(C)cc(C)nc1SCC(=O)c1ccc(Cl)cc1 | -4% | ? | -3% | -7% | . | .
Cc1[nH]n(-c2ccccc2)c(=O)c1N=Nc1ccc2c(c1)OCCO2 | -18% | 7.1µM* | 3.5µM* | ? | -2% | -4
O=S(=O)(c1ccc(NC(=S)NCCC(c2ccccc2)c2ccccc2)cc1)N1CCOCC1 | 14µM* | -3%[59 µM] | 10% | ? | 18% | -4
COc1ccc2[nH]c3c(C)c4ccncc4c(C)c3c2c1 | -8% | 40µM* | 3.5µM* | ? | 16µM* | -10
Cc1cc(C)c(NC(=O)COC(=O)C2CCCCC2)c(C)c1 | . | 24%[12.7 µM] | . | . | . | .
Fc1ccccc1Cn1c(-c2ccccc2)nc2ccccc21 | -1% | 36%[59 µM] | -18% | -15% | . | .
C=CCc1ccc(OCCOCCN(C)C)c(OC)c1 | -3% | 4µM* | -8% | -4% | -20% | 2
CCOC(=O)C(=O)NN=C(c1ccccc1)c1ccccc1 | -6% | -39%[59 µM] | -12% | -16% | 14% | -3
COc1cccc(NC(=O)CSc2ccc3nnc(-c4ccncc4)n3n2)c1 | -5% | 50µM* | -13% | -11% | 0% | 2
O=C(O)[C@H](Cc1ccccc1)N1Cc2ccccc2C1=O | 6% | 79µM* | -2% | 2% | 15% | 12
Cc1sc2nc3ccc(N4CCCCC4)nn3c(=O)c2c1C | 3% | 32µM* | -9% | -4% | -16% | -3
COc1ccc(NC(=O)CSc2nnc(-c3ccccc3C)n2N)cc1OC | 0% | 12% | 4% | 1% | 1% | -1
O=C(CSc1nc2ccccc2[nH]1)N1c2ccccc2Sc2ccccc21 | 6% | 45µM* | ? | ? | -18% | 5
Nc1cc(N2CCCCC2)c([N+](=O)[O-])cc1Cl | -15% | ? | 13% | 7% | 1% | -2
CCOC(=O)c1cnn(-c2ccc(OC)cc2)c1C1CCN(C(=O)OC(C)(C)C)CC1 | 3% | -2%[59 µM] | -12% | -9% | . | .
CC(=O)c1c(C)[nH]c(C(=O)OCC(=O)N(C)c2c(N)n(Cc3ccccc3)c(=O)[nH]c2=O)c1C | . | -19%[59 µM] | . | . | . | .
CCC(C)NC(=O)c1ccc2c(c1)N=C(C)c1cc(C)ccc1S2 (centres undefined) | 3% | ? | -8% | -8% | . | .

Source: PubChem BioAssay (National Center for Advancing Translational Sciences (NCATS))
